Tested on: VDR:RXRa (NR concentration 270 nM, RXRa partner concentration 90 nM)
Assay: PBM binding z-score (relative to random genomic background probes); higher = stronger binding; sequences stand for … in GC…GCGATTGACAGCGTAGAATGAAGG
Method: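 Protein-binding microarray (Agilent 4x180K custom design, double-stranded 60-nt probes: 5' GC cap, 34-nt variable region, 24-nt constant primer region; full probe sequence given). Purified or IVT nuclear receptor:RXRα heterodimers (3:1 NR:RXRα, mostly 270:90 nM) or homodimers were incubated for 1 h in PBS with 2% milk and no ligand, then detected with Alexa488 antibodies. Fluorescence from o1-orientation probes (~5 replicates averaged) was converted to z-scores against 500 random hg19 background probes. Variable regions are seed direct-repeat (DR0–DR5) sites, all their single-nucleotide variants and half-site ablations.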

Sequence	PBM binding z-score
ACTCGGAGGACAAAGGTCTGAGCTACGCCAGTGA	-0.29
TAGCCTAGGTCATCGGGCCAGTATAGTACGCATC	2.24
CCGACTGGGGCAAGGTTACCTTAACGCACAGCCA	-0.0796
GCTACTGGGGCAAAGCAGGTTACCATAAGGTTGG	0.028
GCTACAGGGTCAGCTAGAGGCCAGAGTATGGAAA	3.35
CGTCAAAGTTCAAGGTAACGTGACAGAAAGCAGC	3.71
CGTCAAAGTTCAAGGTGACGTAACAGAAAGCAGC	3.91
ATATGTAGGTTAAGGATCATTCAGGTTGGTTCGC	1.45
AGAACGAGGGCAATGAGTTGATATCACGGGTGGC	5.09
ATCTCTAGGTAACCAAGTTCAGGGAATGCCGAAC	3.85
CCAGACACGTGAAAGGTAACTCAGTCTGGTACGC	-0.114
CCTTACGGGACACTGACAGGTTATAGCATTTGGA	-0.00746
CCGACTGGGGCATTAGGTTACCATAAGCCAGCCC	-0.353
AGTCAAAGTTCATCTAGGTAACGTATGATATGCT	4.91
TCTATTAGTTAATTAGGGCAACCGAAACAGCGGA	0.823
CCTAGTTCGTCAAGGTCACACACGCTATAGGTAC	6.46
ACTTACGGGTCAACGAGGGTATAGCACGCGTATA	7.1
CGAACTAGGTCATCAAGGACAGTGAATACATTGA	5.54
CCTCGGAGGACAACAGGAGGTCAGAACTGCCAGA	1.67
GTACCAAGGTGCATAGGTCGTTGATGAGTAGGCG	0.717

Sequence	PBM binding z-score
TAGCCTATGTCAGATCGGGCCAGTATACGCTATA	-0.407
CCTACTGGGCCAAAAGTCATTGATTCCAATGCTC	-0.0662
CGTCCAAGGTCAATGCTAGGTAAGTGAAAGCATT	3.62
CATACTGGGCCAAAGGTCATTGATTCCAATGCTC	5.1
CTCGAATGGTCGGTTGAGGTGAGTATACGGATAA	-0.211
TCATATTGGTAAAGGTGAAAGTCGAACGATATGA	0.612
CAAACTAGGTCGCCGGAAGGTCAAAGTCCGCATG	4.5
CGTCCATGGTCAATGCTAGGTCAGTGAAAGCATT	0.204
TCACATAGGTAAAAGGTGAAAGTCGGTGTGGTAA	1.8
TGAATGAGGTTAAAGCTCAGGGAACGTGGCGTCG	1.14
CCTAGTTGGTCAGGATGTCACACACCGGATATGA	0.176
GCTTGTAGATCAAGGATAAGAAAGACTAAGCTAA	-0.525
ATATTTAGGTTAGCTGGGGTCATTCAGACTAGGC	6.03
TGAATGAGATTATAAGATCAGGGAACGTTGCAAA	-0.491
ACTCGGAGGACAAAGGTCAGAGATACGCCAGTGA	3.38
GCTTTTAGATCAAGGTTAAGAAAGACTAAGCTAA	0.374
TAGCCTAGGTCATTGCGCCAGTATAGTACGCATC	2.33
CATACAGGGTCAGCTAGGCCACAGTAGGGACGGC	4.79
CGAACTAGGTCAAGGACGGTGAATCTCCGCACGC	1.14
CCTACTGGGCCAAAGGTCATTGTTTCCAATGCTC	4.11

— the supplement of paper PMC6555819
